Drawing on PubChem BioAssay (Tox21), this text covers Potency and outcome for 15 molecules.

A short description of test [1]: qHTS assay to identify small molecule antagonists of the glucocorticoid receptor (GR) signaling pathway - cell viability counter screen (AID 720693). Note: nearly all actives have a fitted effect of over 55% in size. Note: potency is the fitted concentration of half-maximal effect.
The nature of test [2]: qHTS assay for identifying genotoxic compounds that show differential cytotoxicity against isogenic chicken DT40 cell lines with known DNA damage response pathways - wild type cell line (AID 743012). Note: nearly all actives have a fitted effect of over 60% in size. Note: potency is the fitted concentration of half-maximal effect. A digest of the protocol: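 Luminescent ATP viability signal (CellTiter-Glo, 30 min RT) recorded after wild type DT40 cells were incubated with compounds for 40 h at 37 C/5% CO2.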
In general terms: qHTS replaces the single test concentration by a dilution series.

A short description of test [3]: qHTS assay for identifying genotoxic compounds that show differential cytotoxicity against isogenic chicken DT40 cell lines with known DNA damage response pathways - Rev3 mutant cell line (AID 743014). Note: nearly all actives have a fitted effect of over 55% in size. Note: potency is the fitted concentration of half-maximal effect.
Test [4] can be described thus: qHTS assay for identifying genotoxic compounds that show differential cytotoxicity against isogenic chicken DT40 cell lines with known DNA damage response pathways - Rad54/Ku70 mutant cell line (AID 743015). Note: nearly all actives have a fitted effect of over 60% in size. Note: potency is the fitted concentration of half-maximal effect.
Test [5] in a line: qHTS assay to identify small molecule antagonists of the androgen receptor (AR) signaling pathway - cell viability counter screen (AID 743033; note: nearly all actives have a fitted effect of over 45% in size; note: potency is the fitted concentration of half-maximal effect).
Test [6] concerns the target Androgen receptor (Homo sapiens) (UniProt P10275). Nature of the test: qHTS assay to identify small molecule antagonists of the androgen receptor (AR) signaling pathway (AID 743035; active = well fitted inhibition curve with a large enough effect in the signal ratio in the repeat runs, not every such curve was filed as active; the % refers to the signal ratio; note: potency is the fitted concentration of half-maximal effect). A digest of the protocol: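 Quantitative HTS of the Tox21 10K library used HEK293 AR-UAS-bla cells stimulated with R1881 alongside compound for 16 h at 37C, followed by beta-lactamase FRET detection (LiveBLAzer B/G, 2 h, RT).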

For test [7] the target is unchanged. The test can be described thus: qHTS assay to identify small molecule agonists of the androgen receptor (AR) signaling pathway (AID 743036; active = well fitted activation curve with a large enough effect in the signal ratio in the repeat runs, with a control signal flat, not every such curve was filed as active; the % refers to the signal ratio; note: potency is the fitted concentration of half-maximal effect). A digest of the protocol:
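AR-UAS-bla HEK293 cells, plated 4 h before dosing, were treated with compound for 16 h at 37C. beta-Lactamase reporter read after 2 h with LiveBLAzer B/G FRET substrate at room temperature.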

The target is the same in test [8]. The test can be described thus: qHTS assay to identify small molecule agonists of the androgen receptor (AR) signaling pathway using the MDA cell line (AID 743040; note: nearly all actives have a fitted effect of over 20% in size). A digest of the protocol:
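Agonist activity is measured as luciferase luminescence in human MDA-kb2 cells whose MMTV reporter responds to both AR and GR. Compounds in DMSO incubate 16 h at 37C, 0% CO2, and ONE-Glo is read after 30 min.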

Test [9] in a line: qHTS assay to identify small molecule antagonists of the thyroid receptor (TR) signaling pathway - cell viability counter screen (AID 743064). Note: nearly all actives have a fitted effect of over 50% in size. Note: potency is the fitted concentration of half-maximal effect. The method in brief: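 GH3.TRE-Luc rat pituitary cells dosed after 4 hr plating, co-stimulated with T3 at 1 nM final, incubated 23.5 h at 37 C. Viability measured in the same wells by CellTiter-Fluor fluorescence after 30 min further at 37 C.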

Test [10] is described as follows: qHTS assay to identify small molecule antagonists of the androgen receptor (AR) signaling pathway using the MDA cell line - cell viability counter screen (AID 743041; note: nearly all actives have a fitted effect of over 45% in size; note: potency is the fitted concentration of half-maximal effect). A digest of the protocol: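 qHTS viability read-out; MDA-kb2 AR-luc; R1881-stimulated; 16 h exposure at 37C, 0% CO2; CellTiter-Fluor, 30 min; fluorescence intensity.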

Values joined by “and” are separate entries in the source; they are usually repeats but may differ in a detail not shown here. Equal values may be shown once. Inconclusive results are not listed. Where a structure was tested more than once in an assay, its records may differ in their call. Active and inactive are the calls of the source. Unless noted, calls come from the whole dose curve; as a rule, active = well fitted curve in the direction sought with a large enough effect in the repeat runs; inconclusive = weak or mixed curves; inactive = no such curve, though single readings can be large; an effect the other way counts as inactive or inconclusive.
% is set by controls: 0 for no effect and ±100 for the full control effect.

Androgen receptor (Homo sapiens), sequence (P10275 whole entry, looked up): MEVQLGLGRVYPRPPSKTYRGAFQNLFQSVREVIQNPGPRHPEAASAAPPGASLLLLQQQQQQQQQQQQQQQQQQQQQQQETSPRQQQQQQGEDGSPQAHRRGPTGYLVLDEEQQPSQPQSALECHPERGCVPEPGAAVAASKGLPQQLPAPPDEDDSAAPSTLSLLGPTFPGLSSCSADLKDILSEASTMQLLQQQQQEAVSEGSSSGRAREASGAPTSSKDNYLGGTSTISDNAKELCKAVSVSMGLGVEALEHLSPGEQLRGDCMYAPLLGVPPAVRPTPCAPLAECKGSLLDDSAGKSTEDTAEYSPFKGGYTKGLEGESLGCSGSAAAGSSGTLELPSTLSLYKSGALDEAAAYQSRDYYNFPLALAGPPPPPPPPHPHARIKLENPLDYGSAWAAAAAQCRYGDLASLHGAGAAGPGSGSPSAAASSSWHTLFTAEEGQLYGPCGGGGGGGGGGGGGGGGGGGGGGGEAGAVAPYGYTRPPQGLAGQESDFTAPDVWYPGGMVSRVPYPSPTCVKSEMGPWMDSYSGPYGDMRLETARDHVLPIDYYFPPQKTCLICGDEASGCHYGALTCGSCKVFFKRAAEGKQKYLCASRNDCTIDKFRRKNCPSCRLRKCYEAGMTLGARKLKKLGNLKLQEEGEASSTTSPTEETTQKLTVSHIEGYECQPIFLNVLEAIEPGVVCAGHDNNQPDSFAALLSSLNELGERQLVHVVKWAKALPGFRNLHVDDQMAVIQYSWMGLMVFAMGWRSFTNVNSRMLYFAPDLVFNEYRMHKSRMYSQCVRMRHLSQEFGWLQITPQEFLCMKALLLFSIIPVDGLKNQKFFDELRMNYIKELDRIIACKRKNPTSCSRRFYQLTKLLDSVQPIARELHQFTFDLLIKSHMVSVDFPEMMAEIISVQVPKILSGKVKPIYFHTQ

Turning to `CCCCC(CC)COC(=O)CC(C(=O)OCC(CC)CCCC)S(=O)(=O)O` (stereo unspecified), the Potency result in [1], in test [2], in test [3] and in test [5] was “inactive” each time. The Potency result in [4] was “inactive and 43.3 µM (active)”.

Turning to `CCN(CC)C(=S)SSC(=S)N(CC)CC`, the Potency result in test [1] and in [7] was “inactive” throughout. The Potency in [2] is 106 nM (active) and 96.9 nM (active) and 19.8 nM (active); in [3] it was 119 nM (active) and 96.9 nM (active) and 38.4 nM (active); in [4], 106 nM (active) and 96.9 nM (active) and 68.6 nM (active); in [5], 425 nM (active) and 138 nM (active) and 100 nM (active); in test [6], 123 nM (active); in [9], 34.2 µM (active). In test [8], the outcome was inactive.

With `CCCOC(=O)c1cc(O)c(O)c(O)c1`, the Potency entry in test [1] and in test [5] was “inactive” each time. Moreover, the Potency was 13.3 µM (active) and 43.1 µM (active) and 43.3 µM (active) in [2]; 15 µM (active) and 27.2 µM (active) and 30.6 µM (active) in test [3]; 13.3 µM (active) and 27.2 µM (active) and 27.3 µM (active) in [4].

In the case of `O=Nc1ccc(Nc2ccccc2)cc1`, the Potency result in [1] is “inactive”. Further, the Potency in test [2] is 3.88 µM (active) and 3.06 µM (active); in [3], 1.23 µM (active) and 1.72 µM (active); in test [4] it was 3.08 µM (active) and 2.17 µM (active); in test [5], 17.5 µM (active) and 30.9 µM (active); in test [10], 61.4 µM (active); in [9] it was 5.48 µM (active) and 6.86 µM (active). Further, the molecule was called inactive in test [8].

`Oc1c(Cl)cc(Cl)cc1Sc1cc(Cl)cc(Cl)c1O`: the Potency in test [1] is 19.5 µM (active) and 28 µM (active) and 21.9 µM (active); in test [2], 11.9 µM (active) and 27.4 µM (active) and 17.2 µM (active); in test [3], 17.3 µM (active) [middle of 4 runs]; in [4], 17.3 µM (active) [middle of 4 runs]; in test [5] it was 6.18 µM (active) and 8.85 µM (active) and 6.16 µM (active).

As to `O=Cc1ccc(Cl)cc1`, the Potency result in test [1], in test [2], in test [3], in test [4], in test [5] and in test [6] was “inactive” in each case. Moreover, the Potency result in test [10] is “inactive”. Moreover, the Potency in test [7] was 19.4 µM (active).

As for `CCC(C)(Oc1ccc(C2(c3ccc(OC(C)(CC)C(=O)O)cc3)CCCCC2)cc1)C(=O)O` (stereo unspecified), the Potency result in [1], in test [2], in test [3], in test [4], in test [5] and in test [6] was “inactive” throughout. In addition, the Potency result in test [7], in test [10] and in test [9] was “inactive” throughout. Moreover, in [8], the outcome was inactive.

For `Oc1c(Cl)cc(Cl)c(Cl)c1Cc1c(O)c(Cl)cc(Cl)c1Cl`, the Potency was 1.69 µM (active) and 21.8 µM (active) and 19.5 µM (active) in [1]; 5.96 µM (active) and 3.05 µM (active) and 4.33 µM (active) in test [2]; 5.96 µM (active) and 3.05 µM (active) and 3.86 µM (active) in test [3]; 8.41 µM (active) and 3.05 µM (active) and 3.86 µM (active) in test [4]; 9.52 µM (active) and 1.54 µM (active) and 1.74 µM (active) in test [5]; 10.7 µM (active) and 1.74 µM (active) in test [6]. The Potency in [9] was 26.6 µM (active) and 9.66 µM (active) and 24.3 µM (active). Besides, in test [8], the outcome was inactive.

On to `O=C(O)c1cc(Cl)cc(Cl)c1`, for which the Potency entry in test [1], in test [2], in test [3], in test [4], in test [5] and in [10] was “inactive” each time.

With `OCC(CO)N[C@H]1C[C@](O)(CO)[C@@H](O)[C@H](O)[C@H]1O`, the Potency result in [1], in [2], in [3], in test [4], in test [5] and in test [6] was “inactive” in each case. Besides, the Potency result in [7], in test [10] and in test [9] was “inactive” each time. Further, the molecule was called inactive in test [8].

Take `c1ccc2c(c1)-c1cccc3c1c-2cc1ccccc13`: the Potency result in test [1], in test [2], in [3], in [4] and in test [5] was “inactive” in each case.

Consider `CC1COC(=O)O1` (stereo unspecified), for which the Potency entry in test [1], in test [2], in test [3], in test [4], in test [5] and in [6] was “inactive” in each case. Further, the Potency entry in [7], in [10] and in [9] was “inactive” each time. In test [8], the molecule was called inactive.

In the case of `CC(=O)Nc1ccc(C(=O)CCl)cc1`, the Potency entry in test [1], in test [5] and in test [7] was “inactive” each time. Also, the Potency entry in test [2] is “inactive and 1.72 µM (active)”; in test [3] it was 1.93 µM (active); in test [4] it was 1.72 µM (active); in test [9], “inactive and 8.63 µM (active)”. Further, the molecule was classed as inactive in [8].

As to `C/C=C/c1ccc(OCC)c(O)c1`, the Potency entry in test [1], in [2], in test [3], in [4], in test [5] and in test [10] was “inactive” each time.

With `Cc1cc(OCCOCC[N+](C)(C)Cc2ccccc2)ccc1C(C)(C)CC(C)(C)C`, the Potency in test [1] was 21.3 µM (active) and 17.3 µM (active); in test [2] it was 841 nM (active) and 1.21 µM (active); in [3] it was 1.19 µM (active) and 682 nM (active); in test [4], 1.06 µM (active) and 765 nM (active); in test [5], 16.9 µM (active) and 15.4 µM (active); in test [10] it was 24.2 µM (active). The Potency in [9] is 10.6 µM (active) and 12.1 µM (active). Moreover, the result in test [8] was inactive.
